Pol eta inh: blocks human DNA polymerase eta activity; recombinant Pol eta, fluorescent DNA replication assay; Potency, µM (doses to about 114 µM), inactives show at the top dose activity change, negative = inhibition, usual class: inhibitors; actives 1.2% (n = 390,000); further: potency means the concentration at half of the fitted maximal effect; on the % scale 0 is the no-effect control and ±100 the full control effect
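Pol eta (10 nM) was preincubated with compounds for 15 min at room temperature, after which fluorescent replication substrate (50 nM final) was added to start the reaction. Fluorescence was read kinetically at 0 and 10 min.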
Pol iota inh: inhibitors of human DNA polymerase iota. Q9UNA4. Potency, µM (highest dose often 115 µM), without a hit: at the highest dose activity, negative = inhibition, usual class: inhibitors. actives 1% (n = 390,000). Pol iota fluorescent replication assay, 10 min; further: potency means the concentration at half of the fitted maximal effect
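Pol iota at 10 nM preincubated 15 min with compounds at room temperature; reaction started with fluorescent substrate, 50 nM final. Fluorescence read kinetically at 0 and 10 min; buffer-only wells as negative control.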
POLB inh: inhibitors of human DNA polymerase beta | P06746 | Pol beta primer extension/strand displacement, fluorescence kinetic | Potency, µM (doses to about 114 µM), inactives show top-dose activity change, negative = inhibition, usual class: inhibitors | actives 1.3% (n = 340,000) | AID 485314; further: potency means the concentration at half of the fitted maximal effect; on the % scale 0 is the no-effect control and ±100 the full control effect
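Kinetic readout of DNA synthesis with strand displacement by Pol beta. Compound and 10 nM enzyme sit 15 min at room temperature; 50 nM substrate starts the reaction, read immediately and at 10 min.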
Pol kappa inh: inhibitors of human DNA polymerase kappa | purified Pol kappa, fluorescent DNA synthesis assay, 10 min | Potency, µM (series often up to 107 µM), without a hit: at the highest dose activity, negative = inhibition, most hits filed as inhibitors | actives 0.53% (n = 400,000); further: potency means the concentration at half of the fitted maximal effect; on the % scale 0 is the no-effect control and ±100 the full control effect
Target sequence (Q9UBT6 whole entry, looked up): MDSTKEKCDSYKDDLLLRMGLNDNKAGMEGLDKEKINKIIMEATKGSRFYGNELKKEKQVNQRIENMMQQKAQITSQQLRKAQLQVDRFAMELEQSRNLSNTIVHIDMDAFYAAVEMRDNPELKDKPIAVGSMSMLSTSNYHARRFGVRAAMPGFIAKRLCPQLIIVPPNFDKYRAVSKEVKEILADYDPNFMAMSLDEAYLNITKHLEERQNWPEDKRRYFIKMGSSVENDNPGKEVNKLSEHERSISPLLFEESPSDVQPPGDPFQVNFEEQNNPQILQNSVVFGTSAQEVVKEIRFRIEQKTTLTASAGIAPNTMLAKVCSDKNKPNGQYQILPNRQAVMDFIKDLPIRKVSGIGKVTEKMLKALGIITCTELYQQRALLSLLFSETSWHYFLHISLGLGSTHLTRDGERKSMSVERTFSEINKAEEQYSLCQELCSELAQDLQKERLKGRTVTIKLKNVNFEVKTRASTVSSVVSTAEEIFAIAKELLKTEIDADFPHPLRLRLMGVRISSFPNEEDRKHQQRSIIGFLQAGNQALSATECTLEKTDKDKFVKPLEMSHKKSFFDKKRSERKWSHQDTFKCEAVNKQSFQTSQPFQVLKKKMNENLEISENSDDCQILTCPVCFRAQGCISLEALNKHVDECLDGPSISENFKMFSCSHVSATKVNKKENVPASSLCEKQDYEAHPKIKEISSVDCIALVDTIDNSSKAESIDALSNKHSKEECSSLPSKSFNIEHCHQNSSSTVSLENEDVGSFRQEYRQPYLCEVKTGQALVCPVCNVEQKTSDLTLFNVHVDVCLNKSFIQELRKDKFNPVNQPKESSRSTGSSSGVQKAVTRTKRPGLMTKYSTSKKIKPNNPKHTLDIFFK
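Enzyme at 10 nM met test compounds for 15 min at room temperature. Substrate addition (50 nM final) began the reaction, which was monitored by fluorescence at 0 and 10 min.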
WRN inhibitor: WRN helicase (human) inhibition; WRN helicase unwinding, fluorescent forked duplex, kinetic; Potency, µM (doses to about 114 µM), for inactives: top-dose activity change, negative = inhibition, actives largely listed as inhibitors; actives 0.46% (n = 360,000); further: potency means the concentration at half of the fitted maximal effect; on the % scale 0 is the no-effect control and ±100 the full control effect; nearly all actives have a fitted effect of over 55% in size
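Primary qHTS, 1536-well format. 20 nM WRN + compound, 15 min RT; start with 100 nM forked fluorophore/quencher duplex, 2 mM ATP (final); kinetic read ex 525/em 598 nm.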
PI5P4K alpha inh: blocks human PI5P4K alpha kinase activity; max response, %; actives 1.2% (n = 330,000); PI5P4Kalpha enzyme, ADP-Glo luminescence, 60 min; stronger effect = lower value; active means max response of -50% or lower; inconclusive means between -30% and -50%; inactive means -30% or higher; further: value at the top dose of about 77 µM; on the % scale 0 is the no-effect control and ±100 the full control effect
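Quantitative HTS of the MLSMR library against PI5P4Kalpha with substrate. ATP added last at 5 microM final; room temperature, 60 minutes. Remaining ATP depleted, ADP converted and read as luminescence.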
Starred values were filed as active, the others as inactive; [ ] = another dose, or the depositor's remark. Shown are actives, neighbours in structure and some others; about 2.8% of the full set was active somewhere. Unless noted, the call rests on the fitted dose curve; in most records, active means well fitted curve in the direction sought with a large enough effect; inconclusive means small, poorly fitted or top-dose-only effect, or another doubt; inactive means no such curve, though single readings can be large; an effect the other way counts as inactive or inconclusive.

Screening O=C(NC(Cc1ccccc1)C(=O)O)/C(=C\c1ccco1)NC(=O)c1ccco1 (stereo unspecified) returned Pol eta inh -21%, Pol iota inh 45%, POLB inh inconclusive, Pol kappa inh -19%, WRN inhibitor -12% and PI5P4K alpha inh -2.
For COC(=O)c1c(NC(=O)c2nc3nc(C)cc(C(F)F)n3n2)sc2c1CCC2 the results were Pol eta inh -5%, Pol iota inh inconclusive, POLB inh 30%, Pol kappa inh -7% and WRN inhibitor -25%.
For COc1cc(OC)c(OC)cc1/C=C/c1cc[n+](C)c2ccccc12 the results were Pol iota inh 71µM* and Pol kappa inh 89µM*.
`CCCn1c(SCC(=O)Nc2ccccc2C(=O)NC2CC2)n[nH]c1=O` gave Pol eta inh -9%, Pol iota inh -14%, Pol kappa inh -1%, WRN inhibitor -4% and PI5P4K alpha inh -4.
For C=CCn1c(SCc2nc3sc(C(=O)O)c(C)c3c(=O)[nH]2)nnc1-c1ccccc1 the results were Pol eta inh 32µM*, Pol iota inh inconclusive, POLB inh 0%, Pol kappa inh -37%, WRN inhibitor -35%[57.1 µM] and PI5P4K alpha inh -67*.
Screening COc1ccc2nc(NC(=O)c3nc(S(=O)(=O)Cc4ccc(C)cc4)ncc3Cl)sc2c1 returned Pol eta inh inconclusive, Pol iota inh 89µM*, POLB inh inconclusive and Pol kappa inh inconclusive.
Screening COc1cc2nc(N(C)C)nc(NC3CCN(C)CC3)c2cc1OC returned Pol iota inh 25µM* and Pol kappa inh inconclusive.
Screening Cc1cccc(Nc2nnc(SC/C(O)=C(\C#N)c3nc4ccccc4[nH]3)s2)c1C returned Pol eta inh inconclusive, Pol iota inh -1%, POLB inh -27%, Pol kappa inh -4%, WRN inhibitor -31% and PI5P4K alpha inh -59*.
CCOc1cc(Br)cc(/C=C2\SC(=Nc3ccccc3)NC2=O)c1O was read as Pol eta inh inconclusive, Pol iota inh inconclusive, POLB inh inconclusive, Pol kappa inh -5%, WRN inhibitor -9% and PI5P4K alpha inh -62*.
For O=c1[nH]c(=O)c2[nH]c(=S)[nH]c2[nH]1 the results were Pol eta inh -20%, Pol iota inh inconclusive, Pol kappa inh 5%, WRN inhibitor inconclusive and PI5P4K alpha inh -86*.
`COC(=O)C1CCN(c2ccc(C(N)=O)cc2[N+](=O)[O-])CC1` gave Pol eta inh -8%, Pol iota inh 6%, POLB inh 2%[57.1 µM], Pol kappa inh -6%, WRN inhibitor -2% and PI5P4K alpha inh 2.
For O=C(CCC1N=C2c3ccccc3N=C(SCc3ccc(Cl)cc3)N2C1=O)NCCc1ccccc1 (stereo unspecified) the results were Pol eta inh -15%, Pol iota inh 89µM*, POLB inh 16% and Pol kappa inh -38%.
For CNC[C@H]1Oc2cc(Br)ccc2S(=O)(=O)N([C@H](C)CO)C[C@H]1C the results were Pol eta inh -7%, WRN inhibitor 1% and PI5P4K alpha inh 0.
`O=C1NC(=S)S/C1=C\c1ccc2ccccc2c1` gave Pol eta inh 7%, Pol iota inh -7%, POLB inh 28%, Pol kappa inh -16%, WRN inhibitor -5% and PI5P4K alpha inh -62*.
Cc1ccc(-n2c3nc(=O)n(C)c(=O)c-3cc3ccccc32)cc1 was read as Pol eta inh 3%, Pol iota inh 24%, POLB inh -13%, Pol kappa inh -2%, WRN inhibitor -10% and PI5P4K alpha inh -1.
CC1CCC(Nc2nc3c(-c4cccc(C(F)(F)F)c4)nnn3c3ccccc23)CC1 (stereo unspecified) was read as Pol eta inh -32%, Pol iota inh 26%, POLB inh -2% and Pol kappa inh -11%.
Screening CCN(CC)S(=O)(=O)c1ccc(OC)c(NC(=O)OCc2ccccc2)c1 returned Pol eta inh -29%, Pol iota inh 133%, POLB inh -7%, Pol kappa inh -28%, WRN inhibitor -7% and PI5P4K alpha inh 1.
For Cc1cccc(C(=O)OCC(=O)NCc2ccco2)c1 the results were Pol eta inh 16µM*, Pol iota inh 79µM*, Pol kappa inh inconclusive, WRN inhibitor 6%[11.6 µM] and PI5P4K alpha inh -26.
For O=c1[nH]c(=O)c2nnc(N/N=C/c3ccccc3F)nc2[nH]1 the results were Pol eta inh 11%, Pol iota inh 3%, POLB inh 0%, Pol kappa inh -14%, WRN inhibitor -8% and PI5P4K alpha inh -88*.
For COc1cccc(OCc2nnc(SCC(=O)NCc3ccco3)n2C)c1 the results were Pol eta inh -2%, Pol iota inh 2%, POLB inh -10%, Pol kappa inh -14%, WRN inhibitor -10% and PI5P4K alpha inh 0.
Screening COc1cc(C(C)=O)ccc1OCc1cn(CC(=O)c2ccc(O)cc2)nn1 returned Pol eta inh -19%, Pol iota inh 4.5µM*, Pol kappa inh -8%, WRN inhibitor 3% and PI5P4K alpha inh inconclusive.
CN1CCN(c2ccccc2NC(=O)c2ccc(-c3ccccc3[N+](=O)[O-])o2)CC1 was read as Pol eta inh -14%, Pol iota inh 36%, POLB inh 13%, Pol kappa inh -1%, WRN inhibitor -29% and PI5P4K alpha inh 12.
For O=C(O)c1cccc(N/N=C/c2cn(-c3ccccc3)nc2-c2cccs2)c1 the results were Pol eta inh 79µM*, Pol iota inh 61%, POLB inh inconclusive, Pol kappa inh -18%, WRN inhibitor inconclusive and PI5P4K alpha inh -18.
Screening Cc1ccc(-n2c(C)cc(C(=O)OCC(=O)N3CCOCC3)c2C)cc1 returned Pol eta inh -21%, Pol iota inh 85%, Pol kappa inh -5%, WRN inhibitor -7% and PI5P4K alpha inh -2.
For Cc1cc(SCC(=O)N/N=C/c2ccc(O)cc2O)nc2ccccc12 the results were Pol eta inh -12%, Pol iota inh 12%, POLB inh 2%, Pol kappa inh -9%, WRN inhibitor -9% and PI5P4K alpha inh -13.
Cc1ccc(C)c(-n2c3nc(=O)n(C)c(=O)c-3cc3ccccc32)c1 was read as Pol eta inh -8%, Pol iota inh 10%, POLB inh 13%, Pol kappa inh 9%, WRN inhibitor 3% and PI5P4K alpha inh -3.
N#Cc1c(Cl)nsc1NC(=O)c1ccccc1 was read as Pol eta inh -3%, Pol iota inh 8%, POLB inh -1%, Pol kappa inh -13%, WRN inhibitor -15% and PI5P4K alpha inh -54*.
